# Several values for one entry are separate records, joined by “and”; a condition that tells them apart may be missing. Equal values may be shown once. Activity calls are given as the source filed them. How the source made its calls: active means hit-call score of the fitted dose curve at least 0.9, where 1 is the maximum; inconclusive means response in the unintended direction; inactive means score below 0.9.
# Molecular target: Peroxisome proliferator-activated receptor gamma (Homo sapiens) (UniProt P37231)
# Assay: OT_PPARg_PPARgSRC1_1440: Odyssey Thera (OT) 24-hour Protein-Complementation Assay for Peroxisome Proliferator-activated Receptor Gamma/ SRC-1 Co-activator (AID 2283388);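 further: nuclear to cytoplasmic ratio of reconstituted Venus YFP fluorescence in fixed imaged cells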
# Experimental: OT_PPARg_PPARgSRC1_1440 is a cell-based assay that uses HEK293T, a human kidney cell line, with measurements taken at 24 hours after chemical dosing in a 384-well plate.OT_PPARg_PPARgSRC1_1440 is one of one assay component(s) measured or calculated from the OT_PPARg_PPARgSRC1_1440 assay. It is designed to make measurements of protein fragment complementation, a form of binding reporter, as detected with fluorescence intensity signals by Protein-fragment Complementation technology.Data from the assay component OT_PPARg_PPARgSRC1_1440 was analyzed into 1 assay endpoint. This assay endpoint, OT_PPARg_PPARgSRC1_1440, was analyzed in the positive analysis fitting direction relative to DMSO as the negative control and baseline of activity. Using a type of binding reporter, measures of receptor for gain-of-signal activity can be used to understand the binding at the pathway-level as they relate to the gene PPARG. Furthermore, this assay endpoint can be referred to as a primary readout, because the performed assay has only produced 1 assay endpoint. To generalize the intended target to other relatable targets, this assay endpoint is annotated to the nuclear receptor intended target family, where the subfamily is non-steroidal.
# The OT PPARg/SRC-1 assay assessed receptor-chemical interactions using a rapidly maturing, intensely fluorescent mutant of YFP known as Venus, rationally dissected into two separate fragments. The fragments were obtained as follows: first, fragments coding for YFP1 and YFP2 (corresponding to amino acid residues 1-158 and 159-239 of the full length YFP, respectively) were generated by oligonucleotide synthesis (Blue Heron Biotechnology), and then PCR mutagenesis was used to generate the mutant fragments IFP1 and IFP2. Fusion constructs were transfected into HEK293T cells with a (Gly4Ser)2 linker between the PPARg/SRC-1 and YFP fragment genes to facilitate complementation when interacting proteins bring fragments into close proximity. The construct is transiently transfected in HEK293T cells 48 hours prior to treatment with test compounds. Cells are seeded into optical quality 384-well poly-D-lysine coated plates in MEM alpha medium (Invitrogen) supplemented with 10 percent FBS (Gemini Bio-Products) 1 percent penicillin and 1 percent streptomycin, and grown in 37C incubator equilibrated to 5 percent CO2. Cells are allowed to adhere for 24 hours prior to treatment with compounds of interest or controls for 24 hours. Cells are fixed in 4 percent formaldehyde and stained with Draq5 (BioStatus) to identify cells and subcellular compartment boundaries prior to signal detection. 8 Images per well were acquired on an Evotec Opera at 2 wavelengths (488 and 635nm), and the ratio of fluorescence in the nucleus relative to fluorescence in the cytoplasm (N/C Ratio) in the 488nm channel was calculated for a minimum of 350 cells per image.
# Chain of Peroxisome proliferator-activated receptor gamma (Homo sapiens) (P37231 whole entry, looked up): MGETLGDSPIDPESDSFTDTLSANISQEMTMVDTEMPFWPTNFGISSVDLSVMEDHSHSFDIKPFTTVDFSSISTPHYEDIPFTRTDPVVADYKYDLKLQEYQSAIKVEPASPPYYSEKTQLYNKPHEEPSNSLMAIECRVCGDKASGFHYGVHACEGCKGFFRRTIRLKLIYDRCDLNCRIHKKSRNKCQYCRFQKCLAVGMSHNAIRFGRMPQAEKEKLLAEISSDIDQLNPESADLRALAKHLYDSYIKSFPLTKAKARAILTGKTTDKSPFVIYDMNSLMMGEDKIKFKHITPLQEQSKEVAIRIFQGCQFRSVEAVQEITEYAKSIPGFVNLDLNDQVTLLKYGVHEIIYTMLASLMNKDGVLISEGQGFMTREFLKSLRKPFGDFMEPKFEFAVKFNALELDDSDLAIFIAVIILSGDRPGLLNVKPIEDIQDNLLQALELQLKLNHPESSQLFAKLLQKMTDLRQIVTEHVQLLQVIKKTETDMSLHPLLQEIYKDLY
SMILES,outcome,AC50
CC(C)CCO,inactive,–
CC(=O)c1ccc2c(c1)[C@H](NC(=O)c1ccc(F)cc1)[C@@H](O)C(C)(C)O2,inactive,–
O=C(O)c1cccc(N(Cc2cccnc2)c2ccc(OC(F)F)c(OC(F)F)c2)c1,inactive,–
Fc1ccccc1[C@@H](F)COC1CCC(Nc2ncnc3[nH]ncc23)CC1 (stereo not given in full),inactive,–
CNCc1ccc(NC(=O)c2c[nH]c3c2C(=O)CCC3)cc1,inactive,–
CC/C(=C\C(=N/O)C(N)=O)C(C)[N+](=O)[O-] (stereo not given),inactive,–
Cc1ccc(S(=O)(=O)O)cc1C,inactive,–
CCNc1ccccc1,inactive,–
CCCCC(CC)COC(=O)CCCCCCCCC(=O)OCC(CC)CCCC (stereo not given),inactive,–
COc1ccc(/C=C/S(=O)(=O)NC(=O)c2ccc(C)cc2Cl)cc1,–,60.6 µM (active)
Clc1nc(Cl)c(Cl)c(Cl)c1Cl,inactive,–
Cc1ccc(O)cc1,inactive,–
CC(C)(O)c1coc(S(=O)(=O)NC(=O)Nc2c3c(cc4c2CCC4)CCC3)c1,inactive,–
COC(=O)CC(=O)OC,inactive,–
O=C(OC[C@H]1O[C@@H](OC(=O)c2cc(O)c(O)c(OC(=O)c3cc(O)c(O)c(O)c3)c2)[C@H](OC(=O)c2cc(O)c(O)c(OC(=O)c3cc(O)c(O)c(O)c3)c2)[C@@H](OC(=O)c2cc(O)c(O)c(OC(=O)c3cc(O)c(O)c(O)c3)c2)[C@@H]1OC(=O)c1cc(O)c(O)c(OC(=O)c2cc(O)c(O)c(O)c2)c1)c1cc(O)c(O)c(OC(=O)c2cc(O)c(O)c(O)c2)c1,inactive,–
Oc1ccc2c(c1)-c1ccccc1C2,inactive,–
CCCCCCCCCCCCc1ccccc1,inactive,–
CCOCCOCCOCCO,inactive,–
CN(C)c1ccc(Cc2ccc(N(C)C)cc2)cc1,inactive,–
C1=CCCC=CCCC=CCC1,inactive,–

SMILES,outcome,AC50
CC(C)=CCC/C(C)=C\CO,inactive,–
CCCCCCCCCCCCCCCO,inactive,–
CC(C)CCCCCCCOC(=O)CCCCC(=O)OCCCCCCCC(C)C,inactive,–
O=c1n(CC2CO2)c(=O)n(CC2CO2)c(=O)n1CC1CO1 (stereo not given),inactive,–
C1N2CN3CN1CN(C2)C3,inactive,–
O=P(OC(CCl)CCl)(OC(CCl)CCl)OC(CCl)CCl,inactive,–
On1ccccc1=S,inactive,–
CC[C@H](C)C(=O)O[C@H]1C[C@@H](C)C=C2C=C[C@H](C)[C@H](CC[C@@H]3C[C@@H](O)CC(=O)O3)[C@H]21,inactive,–
CCC(C)(C)C(=O)O[C@H]1C[C@@H](C)C=C2C=C[C@H](C)[C@H](CC[C@@H]3C[C@@H](O)CC(=O)O3)[C@H]21,inactive,–
COc1cccc(-c2ccc(/C=C\CN3CCCCCC3)cc2Cl)c1,inactive,–
CC(C)=CCCC(C)=CC=O,inactive,–
CC1(C)C(=O)N(Br)C(=O)N1Br,inactive,–
CCc1cc(SCc2sc(-c3ccc(C(F)(F)F)cc3)nc2CN2CCN(c3ccc(OC)cc3)CC2)ccc1OCC(=O)O,–,723 nM (active) and 1.02 µM (active)
O=C(O)c1cccc(Oc2ccccc2)c1,inactive,–
O=C1OC(=O)C2C3C=CC(C3)C12 (stereo not given),inactive,–
Cn1c(=O)c2c(ncn2C)n(C)c1=O,inactive,–
O=c1[nH]c2ccc(S(=O)CCN3CCC(Cc4ccc(F)cc4)CC3)cc2o1 (stereo not given),inactive,–
COCCOCCOCCOC,inactive,–
CCCCCCCCO,inactive,–
CCCN(C1CCN(C(=O)C2CCNCC2)CC1)[C@@H]1CCc2ccc(OC)cc2C1,inactive,–
